Data taken from PubChem BioAssay (NCATS).
Values joined by “and” are separate entries in the source; they are usually repeats but may differ in a detail not shown here. Identical values can stand only once. Active and inactive are the calls of the source. Calls follow the shape of the dose curve; as a rule, active = well fitted activation curve with a large enough effect; inconclusive = small, poorly fitted or top-dose-only effect; inactive = no such curve, though single readings can be large or run the other way.

biological target: Cytochrome P450 3A4 (Homo sapiens) (UniProt P08684); test: qHTS Assay for Activators of Cytochrome P450 3A4 (AID 885); conditions: recombinant CYP3A4, Luciferin-PPXE luminescence, 60 min; series mostly up to 57.1 µM; activity change, positive = activation: at the top concentration; also: nearly all actives have a fitted effect of over 65% in size
Method: NIH Molecular Libraries Screening Centers Network [MLSCN]
NIH Chemical Genomics Center [NCGC]
The P450 gene superfamily is involved in the metabolism and clearance of xenobiotics. This assay used human CYP3A4 to measure the dealkylation of luciferin-6' phenylpiperazinylyl (Luciferin-PPXE; […]) to luciferin. The luciferin is then measured by luminescence after the addition of a luciferase detection reagent. Luciferin-PPXE concentration in the assay was equal to its KM for CYP3A4. Inhibitors and some substrates limit the production of luciferin, and decrease measured luminescence; activators increase the production of luciferin and luminescence.
NCGC Assay Protocol Summary:
Two uL of enzyme and substrate mix (final concentrations: 20nM CYP3A4, 25uM Luciferin-PPXE, 200mM KPO4) were dispensed into a white, solid bottom 1536-well microtiter plate. 23nL of compound was transferred by a pin tool. The plate was incubated at RT for 10 min. Two uL of an NADPH regeneration solution (Promega supplied reagent) was dispensed and the reaction was allowed to continue for 60 min at RT. Then the reaction was stopped by reconstituted luciferin detection buffer. After another 20 min of incubation the plate was read on the ViewLux (Perkin Elmer) at 60 sec exposure and 2x2 binning. This protocol was carried out with Promega-Glo reagents and further information can be found at http://www.promega.com/tbs/tb325/tb325.pdf. Data were normalized to the to AC100 inhibition (57 uM ketoconazole).
Keywords: P450, CYP2D6, Luciferase, MLSMR, MLSCN, NIH Roadmap, qHTS, NCGC

Cytochrome P450 3A4 (Homo sapiens), sequence (P08684 whole entry, looked up): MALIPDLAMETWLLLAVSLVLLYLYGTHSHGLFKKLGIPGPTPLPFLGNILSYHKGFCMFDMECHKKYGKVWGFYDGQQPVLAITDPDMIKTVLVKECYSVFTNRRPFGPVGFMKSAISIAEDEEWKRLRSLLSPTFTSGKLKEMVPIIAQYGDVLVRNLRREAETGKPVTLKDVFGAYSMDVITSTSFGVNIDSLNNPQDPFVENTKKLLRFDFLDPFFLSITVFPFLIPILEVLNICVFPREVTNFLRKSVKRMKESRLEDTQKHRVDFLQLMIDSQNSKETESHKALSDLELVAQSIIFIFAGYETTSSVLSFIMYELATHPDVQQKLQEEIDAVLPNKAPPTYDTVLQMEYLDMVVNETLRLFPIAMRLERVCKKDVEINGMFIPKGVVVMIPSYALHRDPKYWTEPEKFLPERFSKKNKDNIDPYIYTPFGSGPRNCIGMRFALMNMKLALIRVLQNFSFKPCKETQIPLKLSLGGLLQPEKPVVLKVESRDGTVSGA

Activity change, positive = activation, inactive:
CC1CN2C(CCC(C)C2c2ccc(Br)cc2)C(=O)O1 (stereo not given) -51.1% [at 11.4 µM]
Cc1ccc(S(=O)(=O)N[C@H]2COC(=O)C/C=C\[C@@H](C)[C@H](NS(=O)(=O)c3ccc(C)cc3)COC(=O)C/C=C\[C@H]2C)cc1 -62.5% [at 11.4 µM]
COc1ccc(COC(=O)N/N=C2/C[C@@H](O)[C@@H](O)[C@@H]3[C@H]4C(=O)N(c5ccc(F)cc5F)C(=O)[C@@H]4CC[C@H]23)cc1 -51.6% [at 11.4 µM]
CCOC(=O)OCC1OC(C#Cc2ccccc2)C=CC1OC(=O)OCC (stereo not given) -79.4% [at 11.4 µM]
CC(C)c1ccccc1S(=O)(=O)c1cc(N)c2ncccc2c1[N+](=O)[O-] -84.9%
CCC1=C2CC[C@H]3C(=O)NC(=O)[C@H]3[C@H]2[C@@]2(Cc3ccccc3)C(=NCC3CC3)OC(=O)N2C1=O -88.7%
COC(=O)c1cccc(C23CC4(C2)[C@H](CN(CC2CCCCC2)[C@@H]4c2ccccc2)C3c2ccc(C(F)(F)F)cc2)c1 (stereo not given in full) -57.7%
O=C(N/N=C1/C[C@@H](O)[C@@H](O)[C@@H]2[C@@H]3C(=O)N(Cc4ccc5c(c4)OCO5)C(=O)[C@H]3CC[C@H]12)OCc1ccccc1 -89.7% [at 11.4 µM]
COc1ccc(-c2coc3ccc(OC4OC(COC(C)=O)C(OC(C)=O)C(OC(C)=O)C4OC(C)=O)c(OC(C)=O)c3c2=O)cc1 (stereo not given) -32.7%
COc1c(O)c(O)cc2c1oc1c3cc(C)ccc3oc(=O)c21 -74.9%
O=C(/C=C/c1ccc(O)cc1)c1c(O)cc(O)cc1O -101%
Cn1c(N)c(C(=O)COC(=O)c2cc(-c3ccco3)nc3ccccc23)c(=O)n(Cc2ccccc2)c1=O -71.7%
COc1ccc(OCC2CC3C(CCC(C)C3c3ccc(Br)cc3)C(=O)O2)cc1 (stereo not given) -84.4% [at 11.4 µM]
C/C(CCN1CCCCc2nc(C)c(C)cc21)=N\OC[C@@H](O)COCc1ccco1 -64.3% [at 11.4 µM]
COC(=O)c1ccc(C23CC4(C2)[C@H](CN(C)[C@@H]4c2ccccc2)C3c2ccc(Cl)nc2)cc1 (stereo not given in full) -50%
COc1cc2c(C(=O)c3ccccc3)c3c4c(cc(OC)c(OC)c4c2cc1OC)CCN3C -86.4%
CC(C)=CCC/C(C)=C/C=C/C1=CC2(C)CC1(C)C(/C=C(\C)CCC=C(C)C)CC2=O (stereo not given) -35% [at 11.4 µM]
CCOC(=O)N/N=C1/C[C@@H](O)[C@@H](O)[C@@H]2[C@@H]3C(=O)N(Cc4ccc5c(c4)OCO5)C(=O)[C@H]3CC[C@H]12 -58.6% [at 11.4 µM]
CN(C)C(=O)[C@H]1C[C@@H]1[C@H](NC(=O)OCc1ccccc1)c1ccccc1 -85.8%
CCC1=C(OC(=O)N(CC)CC)N2C(=O)OC(=NCCOC)[C@]2(Cc2ccccc2)[C@H]2C1=CC[C@H]1C(=O)N(CC)C(=O)[C@H]12 -105%
CNC(=O)[C@@H]1C[C@H]1[C@@H](NC(=O)CNC(=O)OCc1ccccc1)c1ccccc1 -59.8%
CCC1=C(OC(=O)N(CC)CC)N2C(=O)OC(=NCC3CC3)[C@]2(Cc2ccccc2)[C@H]2C1=CC[C@H]1C(=O)N(CC)C(=O)[C@H]12 -113%
CO[C@H]1COC(=O)[C@H](C)NC(=O)C/C=C\[C@@H](C)[C@@H](NS(=O)(=O)c2ccc(C)cc2)COC(=O)[C@H](OCc2ccccc2)/C=C\[C@@H]1C -79.4% [at 11.4 µM]
[C-]#[N+]/C(C#N)=C\c1cc(C(C)(C)C)c(O)c(C(C)(C)C)c1 -112%
CCOC(=O)OCC1OC(C#Cc2ccc(Br)cc2)C=CC1OC(=O)OCC (stereo not given) -52.5% [at 11.4 µM]
C#CCCCO/N=C1/C[C@@H](O)[C@@H](O)[C@@H]2[C@H]3C(=O)N(c4ccc(F)cc4F)C(=O)[C@@H]3CC[C@@H]12 -61.6% [at 11.4 µM]
COC(=O)[C@@H]1C[C@@H]2CC[C@@H](O)C[C@@H]2N1Cc1ccc(OC)cc1 -67.5%
COC(=O)c1ccc(C(NC(=O)OCc2ccccc2)/C(=C/[C@@H](C)C(=O)NCC2CC2)c2cccnc2)cc1 (stereo not given in full) -101%
CO[C@H]1OC[C@@]2(C)[C@@H]3C4=C(CN2C(=O)OC(C)(C)C)[C@H](C)[C@H](CO)[C@H](CO)[C@H]4CC[C@H]13 -41.4%
COC(=O)c1ccc(C(NC(=O)OCc2ccccc2)/C(=C/[C@@H](C)C(=O)NCc2nc3ccccc3n2C)c2cccnc2)cc1 (stereo not given in full) -91.7%
COC(=O)NC(c1ccccc1)C(C(=O)OC)C(=O)OC (stereo not given) -40.4% [at 11.4 µM]
CCN1C(=O)[C@H]2[C@H]3[C@H](O)[C@H](O)C/C(=N/O[C@@H](C)c4cn([C@H](CO)Cc5ccccc5)nn4)[C@@H]3CC[C@@H]2C1=O -35.2% [at 11.4 µM] and -33% [at 11.4 µM]
COC(=O)[C@@H]1C[C@@]2(O)[C@H](O)[C@H](O)[C@H](O)C[C@H]2N1Cc1cc(OC)cc(OC)c1 -39.3%
COC(=O)c1ccc(C(NC(=O)OCc2ccccc2)/C(C)=C/[C@@H](C)C(=O)NCc2cc(C)on2)cc1 (stereo not given in full) -105%
CCCCc1nc2c(c3c1CC(C)OC3)CN(CCC(C)C)CC2 (stereo not given) -60.1% [at 11.4 µM]
CCC1=C(OC(=O)N(CC)CC)N2C(=O)OC(=NCCOC)[C@]2(C)[C@H]2C1=CC[C@H]1C(=O)N(CC)C(=O)[C@H]12 -81.3%
CCCCCCN(C(=O)CCCCCN1C(=O)NC(c2ccc(-c3ccccc3)cc2)C(C(=O)OCc2ccccc2)=C1C)C(C(=O)NCCCC)c1ccc(O)c(C(=O)OC)c1 (stereo not given) -70.8%
Cc1ccc2oc(=O)c3c4cc(O)c(O)c(C)c4oc3c2c1 -37.5%
COc1ccc(O[C@H]2C=C[C@@H](c3ccccc3)O[C@H]2COC(=O)CC/C(C)=N\OC[C@@H](O)[C@H]2O[C@H]3OC(C)(C)O[C@H]3[C@@H]2O)cc1 -92.2% [at 11.4 µM]
CCOC(=O)OCC1OC(C#Cc2ccc(C)cc2C)C=CC1OC(=O)OCC (stereo not given) -58.4% [at 11.4 µM]
